Screening results from PubChem.
This is a sample that favours compounds with a hit; in the whole collection about 3.5% have one here.
Autofluor counter: counter-screen for toxin protease inhibitors: compound fluorescence | compound autofluorescence counterscreen, microsphere flow cytometry; active compounds read high | fluorescence intensity (test concentration not listed) | hit rate 3.1% among 360,000 | AID 624483; in the data active = fluorescence intensity above about 16000; inconclusive = no clear call, values can overlap the other calls
BoNT A protease: blocks Botulinum neurotoxin A light chain protease | multiplex microsphere protease substrate cleavage, flow cytometry | hit rate 0.17% among 360,000 | AID 588499 | inhibition, % at 10 µM; in the data active = inhibition above about 30%; inconclusive = no clear call, values can overlap the other calls; also: plate controls were buffer without enzyme for full effect and enzyme alone for no effect
BoNT-F LC inh: inhibitors of Botulinum neurotoxin F light chain protease | AID 588497 | inhibition, % at 10 µM | hit rate 0.22% among 360,000 | Multiplex microsphere protease cleavage assay, flow cytometry; in the data active = inhibition above about 35%, passing the limit was not always enough; inconclusive = no clear call, values can overlap the other calls; also: plate controls were buffer without enzyme for full effect and enzyme alone for no effect
Anthrax LF inh2: inhibitors of Bacillus anthracis lethal factor protease; multiplex microsphere protease cleavage assay, LF; hit rate 0.12% among 360,000; AID 588501; inhibition, % at 10 µM; P15917; in the data active = inhibition above about 30%; inconclusive = no clear call, values can overlap the other calls; also: plate controls were buffer without enzyme for full effect and enzyme alone for no effect
Target sequence (P15917 whole entry, looked up): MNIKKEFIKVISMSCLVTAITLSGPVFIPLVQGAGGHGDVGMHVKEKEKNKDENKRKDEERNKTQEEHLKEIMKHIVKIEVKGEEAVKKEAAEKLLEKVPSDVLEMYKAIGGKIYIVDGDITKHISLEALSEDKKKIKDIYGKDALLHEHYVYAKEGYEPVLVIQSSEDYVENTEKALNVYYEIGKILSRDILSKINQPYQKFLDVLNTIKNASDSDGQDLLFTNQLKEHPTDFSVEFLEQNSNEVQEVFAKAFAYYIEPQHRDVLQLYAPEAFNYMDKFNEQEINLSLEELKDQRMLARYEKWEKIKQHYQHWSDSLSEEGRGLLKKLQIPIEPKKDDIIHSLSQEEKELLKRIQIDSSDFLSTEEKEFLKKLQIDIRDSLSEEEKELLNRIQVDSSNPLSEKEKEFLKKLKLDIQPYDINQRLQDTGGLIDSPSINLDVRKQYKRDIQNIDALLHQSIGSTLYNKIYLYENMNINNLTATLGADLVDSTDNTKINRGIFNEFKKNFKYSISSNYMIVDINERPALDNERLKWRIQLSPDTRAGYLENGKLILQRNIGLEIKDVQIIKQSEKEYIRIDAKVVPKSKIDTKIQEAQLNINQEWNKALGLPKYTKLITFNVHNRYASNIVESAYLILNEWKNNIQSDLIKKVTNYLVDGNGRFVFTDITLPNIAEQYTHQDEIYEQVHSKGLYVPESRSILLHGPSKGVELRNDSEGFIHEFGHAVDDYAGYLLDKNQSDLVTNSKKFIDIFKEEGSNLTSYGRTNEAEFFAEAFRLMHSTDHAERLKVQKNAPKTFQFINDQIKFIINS
BoNT-A LC CP1: blocks botulinum neurotoxin A light chain protease; inhibition, % at 10 µM; hit rate 3% among 720; shares compounds with BoNT-F LC inh; multiplex microsphere protease assay, flow cytometry; in the data active = inhibition above about 32%
BoNTF LC inh 1: inhibitors of Botulinum neurotoxin F light chain protease; inhibition, % at 10 µM; shares compounds with BoNT-F LC inh; 720 tested, under 10 active; multiplex microsphere protease cleavage assay, flow cytometry
LF protease CP1: Bacillus anthracis lethal factor protease inhibition | shares compounds with BoNT-F LC inh | multiplex microsphere protease cleavage assay, LF | inhibition, % at 10 µM | 720 tested, under 10 active | AID 602142
The depositor's hits bear a star; ? = inconclusive; · = no result given. Unless noted, no rule for the calls is given here.

SMILES	Autofluor counter	BoNT A protease	BoNT-F LC inh	Anthrax LF inh2	BoNT-A LC CP1	BoNTF LC inh 1	LF protease CP1
CCn1c(SCC(=O)c2c[nH]c3ccccc23)nc2cc(S(=O)(=O)N3CCOCC3)ccc21	5805	48.9*	-16.5	17.5	15.0	-10.7	10.5
COc1ccc(N(CC(=O)Nc2cccc(C)c2C)S(=O)(=O)c2c(C)[nH]c(=O)[nH]c2=O)cc1	4166	0.1	-1.9	-4.8	·	·	·
COc1ccccc1NC(=O)c1sc2nc(Cc3ccccc3)cc(C(F)(F)F)c2c1N	7395	30.2*	11.7	15.5	6.4	-1.5	2.4
CCOc1ccccc1Nc1nnc(SCC(=O)N2CCCC2)s1	8546	-0.1	-2.3	-8.0	·	·	·
COc1ccc(OCCCC(=O)NNC(=O)c2ccncc2)cc1	5749	-0.2	-6.2	-3.8	·	·	·
Cc1c(N2C(=O)C3C4C=CC(C4)C3C2=O)c(=O)n(-c2ccccc2)n1C (stereo not drawn)	3898	?	?	-22.3	·	·	·
COc1ccccc1CN1CCNC(=O)C1CC(=O)NCc1c(C)n[nH]c1C (stereo not drawn)	4992	6.9	41.1*	2.7	-0.5	-7.5	-3.5
COC(=O)Cc1c(C)nc2nc(NCc3c(F)cccc3Cl)[nH]n2c1=O	2820	0.1	1.4	0.8	·	·	·
O=C(Cn1cnc2sc(-c3ccccc3)cc2c1=O)NCCc1ccccc1	4551	0.9	44.7*	0.3	1.2	2.5	1.7
Cc1c(NC(=O)c2ccccc2N(C)S(=O)(=O)c2ccccc2)c(=O)n(-c2ccccc2)n1C	6019	43.7*	48.5*	-25.4	0.7	3.3	-0.9
Cc1cccc(C(C)(C)C)c1OCCOCCN1CCCC1	2192	4.4	37.6*	-0.3	0.9	-2.2	-2.2
CCCCNC(=O)Cn1cnc([N+](=O)[O-])n1	2612	4.6	40.4*	0.5	-1.1	0.2	6.4
O=C1C2C3C=CC(CC3)C2C(=O)N1c1ccc(Cl)cc1Cl (stereo not drawn)	4588	3.3	60.3*	2.9	-1.4	-6.1	-0.9
CC(C(=O)NCc1ccccc1Cl)n1cc([N+](=O)[O-])cn1 (stereo not drawn)	3781	-1.0	37.7*	-15.1	0.5	-3.7	-0.7
CCCCOc1ccc(C(=O)CCN2CCOCC2)cc1	4576	1.4	5.8	-4.0	2.1	0.0	-0.9
CCN(CC)C(=O)c1sc2nc(-c3cccs3)cc(-c3ccc(Cl)cc3)c2c1N	4742	53.4*	13.8	39.0*	16.3	1.4	12.2
O=C(Nc1ccccc1)c1ccc(S(=O)(=O)Nc2cccc(O)c2)cc1	5682	-0.3	-1.9	-1.4	-0.1	-7.2	-3.9
Cc1nc2ccc([N+](=O)[O-])cc2c(=O)n1Cc1cccc(F)c1	7839	4.4	85.3*	60.4*	-3.4	-11.3	-0.1
O=C(Nc1ccccc1C(=O)O)c1cc(S(=O)(=O)Nc2cccc(F)c2)ccc1Cl	4123	-2.1	?	2.3	-0.3	-3.1	4.8
O=[N+]([O-])c1cccc(-c2cn3nc(-c4ccccc4)c(-c4ccccc4)nc3n2)c1	4123	67.4*	47.6*	33.3*	39.6*	10.5	24.4
CC1ON=C(c2ccccn2)N(Cc2ccc(S(C)(=O)=O)cc2)C1=O (stereo not drawn)	5003	-1.6	-18.3	-0.7	·	·	·
COC(=O)c1c(C)oc(C)c1S(=O)(=O)N1CCOCC1	3716	?	?	-13.4	·	·	·
COc1ccc2nc(C)cc(NCc3ccc(F)cc3)c2c1	84261*	15.8	134.4*	14.4	-10.9	74.5*	6.6
c1ccc(-c2cn3nc(-c4ccccc4)c(-c4ccccc4)nc3n2)cc1	5284	75.8*	23.7	45.9*	61.9*	11.3	28.3
COc1cc2[nH]cc(C(=O)NCc3ccccc3)c(=O)c2cc1OC	3753	-0.3	-24.1	0.7	·	·	·
SMILES	Autofluor counter	BoNT A protease	BoNT-F LC inh	Anthrax LF inh2	BoNT-A LC CP1	BoNTF LC inh 1	LF protease CP1
COC(CNC(=O)c1ccc2nc(-c3cccs3)c(-c3cccs3)nc2c1)OC	8849	44.5*	26.2	25.0	20.8	1.9	8.2
COc1cccc(OC)c1NC(=O)CN1CCN(C)CC1	4054	-2.4	-8.3	-10.5	·	·	·
COc1ccc(Cl)cc1N/C(N)=N/c1nc(C)cc(=O)[nH]1	5041	-1.2	-14.8	-3.7	·	·	·
COc1ccc(C2CC(c3ccc(F)cc3)n3nc(NC(=O)c4ccco4)nc3N2)cc1 (stereo not drawn)	6286	-1.1	-4.0	-8.6	-2.1	-11.6	-5.3
O=C(CCCC(=O)NNC(=O)Nc1ccccc1)NNC(=O)Nc1ccccc1	4705	-1.7	1.3	0.5	·	·	·
Cc1cccc(C)c1N=Cc1c(C(F)(F)F)[nH][nH]c1=O	2297	-0.8	-8.4	1.0	·	·	·
